Results reported in PubChem BioAssay AID2320 (National Center for Advancing Translational Sciences (NCATS), 2010).
Results filed as inconclusive are left out. Entries that show only a call come without a potency. Calls of active or inactive are those of the source. The call rests on the fitted dose curve.

Experiment: A qHTS for Small Molecule Inhibitors of Shiga Toxin (Confirmatory); further: nearly all actives have a fitted effect of over 75% in size
Conditions: Cell-based Shiga toxin protection reporter assay; series mostly up to 38.3 µM
Potency means the concentration at half of the fitted maximal effect.

SMILES	Potency
CCCC[C@@H]1C[C@H]1[C@@H](NC(=O)c1ccco1)c1ccc(Cl)cc1	8.95 µM (active)
Cc1nn(-c2ccc(C(=O)O)cc2)c2c1C(=O)CC(C)(C)C2	inactive
OC1C[N+]2(CCCCC2)C1	inactive
COc1cccc(/C=C/C(=O)c2cccc([N+](=O)[O-])c2)c1OC	inactive
COc1cc2c(c(OC)c1OC)-c1c(cc(OC)c(OC)c1OC)C[C@](C)(O)[C@@H](C)C2	inactive
N#Cc1ccc(N=c2ssnc2Cl)cc1	inactive
COCCCn1c(SCC(=O)OC2CCCCC2)nnc1-c1cccs1	inactive
CCC(=O)N1CCN(c2ccccc2NC(=O)c2ccc([N+](=O)[O-])o2)CC1	4 µM (active)
Cc1ccc(-c2csc(NC(=O)c3ccc(C)o3)n2)cc1	0.0318 µM (active)
O=C(Nc1nnc(S(=O)(=O)N2CCOCC2)s1)c1cccc(Br)c1	20 µM (active)
CCN(CC)CC(=O)Nc1ccc(-c2nc3cc(NC(=O)CN(CC)CC)ccc3o2)cc1	inactive
O=C(NCC(=O)N1CCCC(C(F)(F)F)C1)c1ccc(Oc2ccccc2)cc1 (stereo not drawn)	inactive
CC(=O)N/C(=C\c1ccccc1)C(=O)Nc1ccccc1C	0.0798 µM (active)
COc1ccc2nc(SCC(=O)Nc3ccc4c(c3)CCC4)[nH]c2c1	inactive
Cc1nc(SCC(=O)Nc2cc(C)on2)c2c3c(sc2n1)CCCC3	inactive
COc1ccccc1CNC(=O)c1csc2c1CCCC2	10 µM (active)
O=C1NC(=Nc2ccc(O)cc2)S/C1=C\C=C\c1ccco1	0.634 µM (active)
Cc1cc(N/C=C\c2nnnn2-c2ccccc2)no1	22.5 µM (active)
